Drawing on PMC8222333, “AsCas12a ultra nuclease facilitates the rapid generation of therapeutic cell medicines”, this text covers binding signal for 14 molecules.

Common to all, as to assay: Spec-seq (native PAGE EMSA with sequencing of bound and unbound); 25 mM Tris-HCl pH 7.4, 150 mM KCl, 5 mM MgCl2, 10% glycerol, 1 mM DTT, 40 ng/uL salmon sperm DNA; 400 nM Cas12a, 480 nM crRNA, 50 nM library, 37 C 1 h; native PAGE at room temperature; high values mean tight binding
Holding throughout (details): protein: recombinant
Background: A gel shift assay detects complexes by their altered migration in electrophoresis.

The target in experiment [1] is dAsCas12a Ultra (Acidaminococcus sp., UniProt U2UMQ6 1-1307, M537R;F870L;D908A;E993A;D1235A).
For experiment [2], the target named is dAsCas12a E174R (Acidaminococcus sp., UniProt U2UMQ6 1-1307, E174R;D908A;E993A;D1235A).
Experiment [3] deals with dAsCas12a S542R (Acidaminococcus sp., UniProt U2UMQ6 1-1307, S542R;D908A;E993A;D1235A).
Experiment [4] has as its target d-enCas12a (Acidaminococcus sp., UniProt U2UMQ6 1-1307, E174R;S542R;K548R;D908A;E993A;D1235A).
Experiment [5] deals with d-enCas12a-Ultra (Acidaminococcus sp., UniProt U2UMQ6 1-1307, E174R;S542R;K548R;M537R;F870L;D908A;E993A;D1235A).
For experiment [6], the target named is dAsCas12a K548R (Acidaminococcus sp., UniProt U2UMQ6 1-1307, K548R;D908A;E993A;D1235A).

Residue numbers refer to the chain shown, from its start.

B1: AATT (dsDNA)
DNA 1: GCTATCTAGTGCTCAGTACGCACTGAATTAGGAAACTTCTGGCAGGACCAGGTCATGAGATCGGAAGAGCACACGTCTGAACTCCAGTCA
DNA 2: TGACTGGAGTTCAGACGTGTGCTCTTCCGATCTCATGACCTGGTCCTGCCAGAAGTTTCCTAATTCAGTGCGTACTGAGCACTAGATAGC
RNA: AAUUUCUACUCUUGUAGAUAGGAAACUUCUGGCAGGACC
As for B1, the binding signal in experiment [1] is -8.59 lnKA; in experiment [2], -8.34 lnKA; in experiment [3], -8.01 lnKA; in experiment [4] it was -5.1 lnKA; in experiment [5], -2.64 lnKA.

B2: ACTA (dsDNA)
DNA 1: B1 DNA 1 with A27C, T29A
DNA 2: B1 DNA 2 with A62T, T64G
RNA: B1 RNA
Turning to B2, the binding signal in experiment [1] is -7.24 lnKA; in experiment [2], -5.96 lnKA; in experiment [3] it was -7.5 lnKA; in experiment [4], -5.02 lnKA; in experiment [5] it was -1.82 lnKA.

B3: AGTG (dsDNA)
DNA 1: B1 DNA 1 with A27G, T29G
DNA 2: B1 DNA 2 with A62C, T64C
RNA: B1 RNA
For B3, the binding signal in experiment [1] is -8.77 lnKA; in experiment [2], -8.75 lnKA; in experiment [3], -8.41 lnKA; in experiment [4] it was -3.79 lnKA; in experiment [5] it was -1.18 lnKA.

B4: AGAA (dsDNA)
DNA 1: B1 DNA 1 with A27G, T28A, T29A
DNA 2: B1 DNA 2 with A62T, A63T, T64C
RNA: B1 RNA
Take B4: the binding signal in experiment [1] is -8.87 lnKA; in experiment [2], -8.92 lnKA; in experiment [3], -8.59 lnKA; in experiment [4], -5.61 lnKA; in experiment [5], -3.36 lnKA.

B5: AGTC (dsDNA)
DNA 1: B1 DNA 1 with A27G, T29C
DNA 2: B1 DNA 2 with A62G, T64C
RNA: B1 RNA
In the case of B5, the binding signal in experiment [1] was -8.75 lnKA; in experiment [2], -8.31 lnKA; in experiment [3] it was -8.14 lnKA; in experiment [6], -7.9 lnKA; in experiment [4] it was -2.3 lnKA; in experiment [5], -0.544 lnKA.

B6: ACTG (dsDNA)
DNA 1: B1 DNA 1 with A27C, T29G
DNA 2: B1 DNA 2 with A62C, T64G
RNA: B1 RNA
On to B6, for which the binding signal in experiment [1] was -7.71 lnKA; in experiment [2] it was -7.65 lnKA; in experiment [3], -7.86 lnKA; in experiment [4], -5.67 lnKA; in experiment [5], -2.87 lnKA.

B7: ATAA (dsDNA)
DNA 1: B1 DNA 1 with A27T, T28A, T29A
DNA 2: B1 DNA 2 with A62T, A63T, T64A
RNA: B1 RNA
As for B7, the binding signal in experiment [1] is -8.76 lnKA; in experiment [2] it was -8.75 lnKA; in experiment [3], -8.17 lnKA; in experiment [4] it was -5.28 lnKA; in experiment [5], -3.12 lnKA.

B8: ACTC (dsDNA)
DNA 1: B1 DNA 1 with A27C, T29C
DNA 2: B1 DNA 2 with A62G, T64G
RNA: B1 RNA
For the molecule B8, the binding signal in experiment [1] is -6.74 lnKA; in experiment [2], -6.65 lnKA; in experiment [3], -7.33 lnKA; in experiment [4] it was -4.8 lnKA; in experiment [5], -1.58 lnKA.

B9: AGTT (dsDNA)
DNA 1: B1 DNA 1 with A27G
DNA 2: B1 DNA 2 with T64C
RNA: B1 RNA
Turning to B9, the binding signal is -8.9 lnKA in experiment [1]; -8.38 lnKA in experiment [2]; -8.18 lnKA in experiment [3]; -4.88 lnKA in experiment [4]; -1.91 lnKA in experiment [5].

B10: ATGA (dsDNA)
DNA 1: B1 DNA 1 with A27T, T28G, T29A
DNA 2: B1 DNA 2 with A62T, A63C, T64A
RNA: B1 RNA
For the molecule B10, the binding signal in experiment [1] is -8.29 lnKA; in experiment [2], -8.88 lnKA; in experiment [3] it was -7.95 lnKA; in experiment [4], -5.35 lnKA; in experiment [5] it was -3.17 lnKA.

B11: AGTA (dsDNA)
DNA 1: B1 DNA 1 with A27G, T29A
DNA 2: B1 DNA 2 with A62T, T64C
RNA: B1 RNA
Regarding B11, the binding signal is -8.43 lnKA in experiment [1]; -8.14 lnKA in experiment [2]; -7.93 lnKA in experiment [3]; -8.98 lnKA in experiment [6]; -2.11 lnKA in experiment [4]; -0.526 lnKA in experiment [5].

B12: AGGT (dsDNA)
DNA 1: B1 DNA 1 with A27G, T28G
DNA 2: B1 DNA 2 with A63C, T64C
RNA: B1 RNA
As to B12, the binding signal in experiment [1] is -8.68 lnKA; in experiment [3] it was -8.5 lnKA; in experiment [4], -5.71 lnKA; in experiment [5], -3.43 lnKA.

B13: ACTT (dsDNA)
DNA 1: B1 DNA 1 with A27C
DNA 2: B1 DNA 2 with T64G
RNA: B1 RNA
B13: the binding signal in experiment [1] is -8.57 lnKA; in experiment [2], -8.23 lnKA; in experiment [3], -7.91 lnKA; in experiment [4], -5.7 lnKA; in experiment [5] it was -3.19 lnKA.

B14: AGGA (dsDNA)
DNA 1: B1 DNA 1 with A27G, T28G, T29A
DNA 2: B1 DNA 2 with A62T, A63C, T64C
RNA: B1 RNA
For the molecule B14, the binding signal was -8.33 lnKA in experiment [1], -8.24 lnKA in experiment [3], -5.52 lnKA in experiment [4] and -3.42 lnKA in experiment [5].
